The full ranking holds about 59,000 sequences; the median of the read-out is about -0.00055, and the lowest 2% start at about -2. The sample as a whole holds a higher share of the lowest values than the screen did.

This note sets out measurements from PubChem BioAssay AID1159506 (National Center for Advancing Translational Sciences (NCATS), 2015).

The experiment in a line: Identification of proteins required for the processing of the EWS-FLI1 nascent transcript.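 Also: robust z of luciferase light less the median z of siRNAs with the same seed.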 As to conditions: TC32 Ewing sarcoma NR0B1-luc vs CMV-luc (EWS-FLI1 target promoter against control promoter), 48 h; screened at 20 nM (by protocol). Summed up:
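Parallel TC32-NR0B1-luc and TC32-CMV-luc reverse transfections with 20 nM siRNA in RPMI-1640/10% FBS, luciferase measured 48 h later. Seed-adjusted z-scores from normalized, z-score-MAD transformed data; AllStars negative and siGL4 controls on each plate.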
The sequence AUAUUAGCAUUCUUAAUGG against ABCB10 returned a seed-corrected z-score of -0.347.
With UUCAUGACUCUUGCAUUCC against ZNF473 the figure was -0.227; with UAUAGUCUGCGUAGAGUUC against BSCL2, 0.905.
With UCGGUAUUCGAUGUGGUCC against CD177 the figure was 1.39.
With AUAAGAUACCUCUCUAUUC against NXPE1 the figure was -3.1; with UGAUAUAGCCUCCAUAUGC against INVS, -0.175; with UUCUAAUCUAGUGAUUAGC against LDB2, 0.172.
For the sequence UAAACUGAAACGGAAAUGC against PTCHD3P1, the seed-corrected z-score is -0.411.
The value for UUGAGUUUGUCACAGUUUC against SH3BP2 was 0.349.
The value for UUUCAGCUUAGGAAAGGCA against KRTDAP was -4.29; that for AGAUCUAUUGUGAACAGCC against FLT3 was -0.0495; that for UAGGUAAAUAGCCUCGUGC against CEACAM19 was 0.0325.
With UUGCAUUUUCAGGUACUUG against RDH5 the figure was -0.555; with UUUGUAAGCUCUGUCAUCC against FAM13B, -0.0737; with ACCUGUCAAAGAGCAAAGC against AMD1P3, 0.646.
In turn, UCUGAGUUUUGAGCUGUCC against MST1R had a seed-corrected z-score of -0.112.
The value for UGUCUAAUGACAAUGCUGU against UBR5 was -0.38.
The value for UACUGCUAGAUUGAGAUCC against KDM5D was -2.31; that for UAUCUUGCAUAAGUCUUGU against XRCC6BP1 was 1.28.
With UACUCUUUUCCACGAAUCC against CCDC141 the figure was -0.626.
With UUCAAUACCAAAGAUAUUG against BTF3P16, the seed-corrected z-score is -2.14.
In turn, UGAGGUCCCAGAUUCUCAG against FBXW4 registered a seed-corrected z-score of 0.248.
The sequence UCUUCGUCAUCGUUCAUUC against ZC3H4 showed a seed-corrected z-score of -2.37.
Consider AUAGACAUCUGAUCCGUUC against PGK1, for which the seed-corrected z-score is -0.0528.
The value for UCUGCGACAUUCCUCAUAG against XPO1 was -0.546; that for AUCCAGAUUAGUUUCCCUC against VIM was -2.52.
Sequence UCAAUCUCAACGGUCACCG against NLRP1 had a seed-corrected z-score of 1.3.
The value for UUUGAUUGAGGCAUAUGCG against REEP6 was 1.08; that for UCAGGUUCAGCAGGAAGUG against ADAMTS10 was -0.537.
The value for UUAAUGGUGACCUUGACCU against C19orf47 was -0.413; that for AACUGAGUUGUAGAGCUGC against IL12RB1 was -0.226.
The value for AAUUCUUUUUGUCUGGAUC against PRSS35 was 0.405; that for UAAAUCUGCUCUCCUUUCC against LY86 was 0.785; that for UUCUCUUCAACAAGUGACA against C6orf201 was -2.08.
For UCUCUGUCCUCAAAAGUGG against CLCN4, the seed-corrected z-score is -0.277.
With UACGUGAGCUUGUACAGCC against MTTP the figure was -0.0803.
The sequence UCGAGUGUGAUGUCUCUUC against AGO3 came in with a seed-corrected z-score of 0.413.
With UUGUGCACCACGAGAGUAG against RAB40AL the figure was -2.28; with UUCUGGAGCAGUUCGACAG against CNPPD1, 0.781; with UUCUCAAUCAGCACGGCCC against GPX2, -0.162.
With UCAUGUACACUGCUAAUUC against SLC30A10 the figure was 0.696.
The value for AUACUGUUCACCGAGAAGG against TSPEAR was -3.82.
Turning to UAUGUUGGUGCUCAUACUC against MED11, the seed-corrected z-score turned out to be 0.678.
With UUAAACUCAGGCUUUGGUC against HABP4 the figure was -1.03; with UACUGAUUCACAAUGACCU against RNF208, -0.361.
The value for UAACUUGAUAACAGGUGCC against OR10T2 was -5.77; that for AAAAACAACAGAAGCAUGC against TSPAN8 was 0.399.
As for UGUUGUUCAACAAAACCGC against KRT28, the seed-corrected z-score was 0.472.
The value for AUAGGCAUAUGGUUAGGCC against SS18 was -2.03; that for ACAGCGUACAGCAAACACG against TMEM54 was -12.
The value for UUCCUCUUCACCACGGUGU against CNNM3 was -0.123; that for UGAGAGUUCAUAGCGUAUC against RCE1 was -0.494.
The value for AAAGUAUAAUGGAUGUAUC against GNAI1 was -0.47.
Sequence AUAGGUACCAGGUAUGAGC against FOXM1 showed a seed-corrected z-score of 0.087.
With UUUGUUGGGAUGUUGGGUG against SPATA12 the figure was -2.1; with UGCUGAAUGAGGUACGUGC against ZNF550, -0.438.
The value for UAUCCAUUUUCCUCUAUCC against FGF10 was -0.261; that for UAUGGUUAGAAGAUAUCCC against IDS was 1.1.
The value for AAAAGCUCACGGAGAAUCC against LINC01433 was 1.28; that for AACUGUCAAUGGUUGAAGC against FCGR2A was -0.901; that for AGUUUCUCAAUGUCUGGGC against PAGR1 was -3.83.
As for UUCGAGAAAAGCAGAAUCC against PRORSD1P, the seed-corrected z-score was -0.604.
The value for ACAUCAACCACUACAGUGC against PCDHB7 was -0.314; that for UUAACUUUCUCGAUAGAAC against SLC45A2 was 0.853.
The value for UUGACGUGCAUGAAGGACC against DUSP3 was -0.254; that for UUCAGUACCAGGCUGGGUG against COMT was 0.499.
